Results on 16 molecules are retold here after PubChem BioAssay (NCATS).

Unmarked numbers belong to inactive results. Inconclusive results are not listed. Calls of active or inactive are those of the source. Unless noted, calls come from the whole dose curve; as a rule, active = well fitted curve in either direction with a large enough effect (not every such curve was filed as active); inconclusive = small, poorly fitted or top-dose-only effect, or another doubt; inactive = flat fitted curve, though single readings scatter. Residues, ends and D or L forms follow the SMILES beside them. A value given as a limit tells only on which side of the number the result lay.

Test [1] concerns the target Lysosomal acid glucosylceramidase (Homo sapiens) (UniProt P04062). The test is described as follows: Glucocerebrosidase-p2 (AID 348; in the data active = potency below about 10 µM; note: potency is the fitted concentration of half-maximal effect). To be noted: purified GBA, blue fluorogenic substrate, 40 min. The procedure, abridged:
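Normal human glucocerebrosidase (0.2 nM) with blue fluorogenic substrate (80 uM final) in citrate/phosphate pH 5.9 with 10mM sodium taurocholate, 0.01% tween-20; 40 min RT, NaOH/glycine stop; fluorescence Ex 365/Em 440; AC50 from a titration from 0.6 nM upwards.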

Test [2] in a line: AP1 Signaling Pathway (AID 357).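 Note: ME-180 reporter cells stimulated with EGF at its EC50 level; % is set by controls: 0 for no effect and ±100 for the full control effect.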 The conditions noted are these: ME-180 AP-1-bla reporter, EGF-induced, beta-lactamase ratio, 5 h; at 7.69 µM (top of the series) unless noted. The method, boiled down: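 A ratiometric CCF4 readout (405 nm excitation; 460 and 530 nm emission) quantified AP-1-driven beta-lactamase in ME-180 cells after 5 h with compound and EC50 EGF; AC50 values were derived for activators and inhibitors.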

In test [3] the target is Cytochrome P450 1A2 (Homo sapiens) (UniProt P05177). The experiment in a line: p450-cyp1a2 (AID 410; calls by dose curve; note: potency is the fitted concentration of half-maximal effect;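 for activity change, negative = inhibition: -100% = full effect of reference inhibitor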). The conditions noted are these: recombinant CYP1A2, luciferin-ME demethylation, luminescence; series mostly up to 11.4 µM. The method, boiled down:
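Luminescent demethylation readout: Luciferin-ME (100uM, equal to Km) turned over by 20nM CYP1A2 for 60 min at room temperature after NADPH regeneration addition, following 10 min compound preincubation. Normalization used 57 uM furafylline as full inhibition.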

Test [4] is described as follows: NFAT Signaling Pathway (AID 444).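 Note: carbachol stimulus at about its EC50 of 1 µM final; % is set by controls: 0 for no effect and ±100 for the full control effect.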 The conditions noted are these: Jurkat NFAT-bla M1, carbachol, beta-lactamase ratio, 5 h; at 7.69 µM (top of the series) unless noted. The procedure, abridged: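 Read-out: CCF4 FRET ratio (460 nm/530 nm) after 1 h RT dye loading, used for %activity and AC50 from titration series. Cells: Jurkat NFAT-β-lactamase/M1 line, treated with compound plus 1 uM carbachol for 5 h, 37 °C.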

A short description of test [5]: Stat Signaling Pathway (AID 446).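 Note: ME-180 cervical cancer cells given 40 pM IL-6 alongside compound; SIE-controlled beta-lactamase reporter measured as 460/530 nm FRET emission ratio; % is set by controls: 0 for no effect and ±100 for the full control effect.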 The conditions noted are these: ME-180 (cervical carcinoma) SIE beta-lactamase reporter, IL-6 stimulated, 5 h; at 7.69 µM (top of the series) unless noted. The method, boiled down: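 Emission at 460 and 530 nm (excitation 405 nm) reports SIE-controlled beta-lactamase in ME-180 cells. Cells received compound with 40 pM IL-6 for 5 hrs at 37 C; data scaled between 300 pM IL-6 and 125 nM JAK-inhibitor controls.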

Test [6] addresses Glucocorticoid receptor (Homo sapiens) (UniProt P04150). The test is described as follows: GR-GFP Redistribution (AID 450;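 active = compounds whose dose series gives a full or clear partial fitted curve of increased nuclear translocation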; note: potency is the fitted concentration of half-maximal effect). The conditions noted are these: U2OS GR-GFP nuclear translocation, laser cytometry, 2 h.
For test [7] the target is unchanged. The test is described as follows: GR-EFC Redistribution (AID 451; calls by dose curve; note: potency is the fitted concentration of half-maximal effect). To be noted: CHO-K1 GR-EFC translocation, beta-gal luminescence, 2 h. The method, boiled down: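 Translocation of GR-ED fusion to nuclear EA restores b-gal, read by luminescence after 1 h room-temperature detection. Engineered CHO-K1 biosensor cells, 1,000/well, exposed 2 h at 37 C to titrations up to 46 uM final.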

The target of test [8] is Mitogen-activated protein kinase 10 (Mus musculus) (UniProt Q61831). The test is described as follows: JNK3 AlphaScreen Assay (AID 530).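 Note: kinase came from lysate of stimulated human HepG2 cells; signal reports phosphorylation of biotinylated GST-cJun 1-79 at Ser73 with 10 µM ATP; % is set by controls: 0 for no effect and ±100 for the full control effect.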 The conditions noted are these: JNK3 lysate, c-Jun phosphorylation; series mostly up to 11.4 µM. The method, boiled down:
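qHTS titrations with 15 min compound pre-incubation before adding ATP (10 uM final). Read-out: AlphaScreen of Ser73-phosphorylated biotin-GST-cJun using HepG2 lysate JNK3 activated by IL-1β and TNFα.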
Background: Bead proximity is the source of the signal in Alpha formats.

For test [9], the target named is 3',5'-cyclic-AMP phosphodiesterase 4B (Homo sapiens) (UniProt Q07343). The test is described as follows: qHTS Assay for Inhibitors of PDE-IV (AID 607; active = well fitted activation curve with a large enough effect in the main read-out, with a control signal flat, not every such curve was filed as active; note: % of control where 0% means no effect). To be noted: HEK293 ACTOne CNG channel cells, membrane potential fluorescence; series mostly up to 22.9 µM. The procedure, abridged: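 The readout is membrane depolarisation from a cAMP-sensing CNG channel, detected with a potential dye at ex 535/em 590. Cells were HEK293-derived (endogenous PDE-IV) at 1000 cells/well, titrated up to 22.9 uM final.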
Sequence of 3',5'-cyclic-AMP phosphodiesterase 4B (Homo sapiens) (Q07343 whole entry, looked up): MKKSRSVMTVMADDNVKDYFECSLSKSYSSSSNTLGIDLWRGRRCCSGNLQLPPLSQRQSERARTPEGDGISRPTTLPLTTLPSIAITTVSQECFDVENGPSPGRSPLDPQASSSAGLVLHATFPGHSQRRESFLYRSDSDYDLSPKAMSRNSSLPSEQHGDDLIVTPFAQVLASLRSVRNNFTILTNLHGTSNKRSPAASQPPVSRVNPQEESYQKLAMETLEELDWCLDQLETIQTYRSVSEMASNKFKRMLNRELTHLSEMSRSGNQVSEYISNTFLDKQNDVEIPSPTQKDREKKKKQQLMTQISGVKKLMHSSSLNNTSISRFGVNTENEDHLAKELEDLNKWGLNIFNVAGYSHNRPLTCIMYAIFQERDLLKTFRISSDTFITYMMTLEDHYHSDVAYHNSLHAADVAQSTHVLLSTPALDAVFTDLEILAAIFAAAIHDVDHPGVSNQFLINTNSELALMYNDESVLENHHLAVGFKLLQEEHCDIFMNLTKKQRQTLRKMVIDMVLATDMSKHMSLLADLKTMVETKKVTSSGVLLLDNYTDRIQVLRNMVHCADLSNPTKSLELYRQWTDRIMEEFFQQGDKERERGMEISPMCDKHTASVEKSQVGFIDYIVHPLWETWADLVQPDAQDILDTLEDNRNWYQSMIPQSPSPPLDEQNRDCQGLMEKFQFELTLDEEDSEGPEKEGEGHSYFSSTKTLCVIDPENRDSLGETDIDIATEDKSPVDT

Sequence of Glucocorticoid receptor (Homo sapiens) (P04150 whole entry, looked up, the tested form may be a part): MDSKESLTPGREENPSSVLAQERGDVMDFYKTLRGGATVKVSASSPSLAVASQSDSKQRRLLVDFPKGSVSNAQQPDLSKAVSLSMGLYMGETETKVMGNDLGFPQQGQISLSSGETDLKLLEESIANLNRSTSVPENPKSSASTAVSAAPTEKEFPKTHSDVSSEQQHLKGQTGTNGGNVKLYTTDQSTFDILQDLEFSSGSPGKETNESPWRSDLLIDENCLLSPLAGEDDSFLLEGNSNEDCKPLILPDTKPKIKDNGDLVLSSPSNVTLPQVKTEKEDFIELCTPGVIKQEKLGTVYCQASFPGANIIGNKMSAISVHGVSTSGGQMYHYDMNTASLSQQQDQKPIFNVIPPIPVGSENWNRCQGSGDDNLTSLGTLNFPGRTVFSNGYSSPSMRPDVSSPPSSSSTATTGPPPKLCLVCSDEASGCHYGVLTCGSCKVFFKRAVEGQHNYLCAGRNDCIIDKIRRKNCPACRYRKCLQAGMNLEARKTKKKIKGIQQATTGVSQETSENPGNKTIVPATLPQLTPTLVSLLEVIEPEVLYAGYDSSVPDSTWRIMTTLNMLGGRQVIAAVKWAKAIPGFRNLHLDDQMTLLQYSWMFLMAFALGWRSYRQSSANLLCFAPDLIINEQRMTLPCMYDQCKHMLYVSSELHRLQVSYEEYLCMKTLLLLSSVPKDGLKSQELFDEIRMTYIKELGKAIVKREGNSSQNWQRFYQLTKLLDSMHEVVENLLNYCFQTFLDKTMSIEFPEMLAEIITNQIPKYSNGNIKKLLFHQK
Sequence of Cytochrome P450 1A2 (Homo sapiens) (P05177 whole entry, looked up): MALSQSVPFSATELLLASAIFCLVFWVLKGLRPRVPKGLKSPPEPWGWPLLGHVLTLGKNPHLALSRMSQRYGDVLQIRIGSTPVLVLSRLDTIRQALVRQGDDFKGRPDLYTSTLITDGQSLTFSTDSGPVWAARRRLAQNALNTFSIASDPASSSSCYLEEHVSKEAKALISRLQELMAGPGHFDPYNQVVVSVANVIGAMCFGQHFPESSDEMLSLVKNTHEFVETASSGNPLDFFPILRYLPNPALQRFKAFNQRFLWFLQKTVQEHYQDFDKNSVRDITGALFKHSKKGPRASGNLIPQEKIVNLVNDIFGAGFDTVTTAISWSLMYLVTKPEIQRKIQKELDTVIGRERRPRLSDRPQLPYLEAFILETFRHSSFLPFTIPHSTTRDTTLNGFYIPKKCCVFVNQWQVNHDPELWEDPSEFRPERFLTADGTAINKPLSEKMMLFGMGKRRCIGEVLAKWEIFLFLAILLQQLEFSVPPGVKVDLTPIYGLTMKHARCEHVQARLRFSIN
Sequence of Lysosomal acid glucosylceramidase (Homo sapiens) (P04062 whole entry, looked up): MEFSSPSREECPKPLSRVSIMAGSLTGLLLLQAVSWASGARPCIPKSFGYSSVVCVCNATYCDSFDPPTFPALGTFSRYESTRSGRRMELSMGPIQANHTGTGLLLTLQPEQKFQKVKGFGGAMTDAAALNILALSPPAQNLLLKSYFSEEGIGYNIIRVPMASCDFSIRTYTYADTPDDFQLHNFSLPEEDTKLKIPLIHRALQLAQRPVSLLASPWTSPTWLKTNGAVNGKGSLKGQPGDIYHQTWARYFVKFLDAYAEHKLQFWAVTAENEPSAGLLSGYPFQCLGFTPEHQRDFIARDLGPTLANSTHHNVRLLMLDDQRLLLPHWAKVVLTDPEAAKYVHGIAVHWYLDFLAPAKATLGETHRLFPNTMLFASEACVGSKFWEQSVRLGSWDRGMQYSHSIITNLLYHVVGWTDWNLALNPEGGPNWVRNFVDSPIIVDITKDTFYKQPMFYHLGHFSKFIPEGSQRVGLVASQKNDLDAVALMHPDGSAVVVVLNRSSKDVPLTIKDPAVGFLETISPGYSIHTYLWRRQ

For the molecule `N[C@H](CO)C(=O)NCC(=O)O` (HELM PEPTIDE1{[dS].G}$$$$V2.0), the Potency in [1] is over 11.4 µM; in test [6], over 46 µM; in test [7] it was over 9.22 µM. Also, the activity change, negative = inhibition in test [2] is -4.49%; in test [3], 3.6% [at 2.29 µM]; in [4], 13.2%. Moreover, in test [5], the activity, negative = inhibition was 13.6%. Also, the Potency entry in test [8] and in test [9] was “inactive” each time.

Turning to `ClC(Cl)(Cl)C(N1CCN(c2ccccc2)CC1)N1CCN(c2ccccc2)CC1`, the Potency in test [1] was over 11.4 µM; in test [6] it was over 46 µM; in test [7], over 9.22 µM. In addition, the activity change, negative = inhibition in test [2] was -0.388%; in test [3], -14.9% [at 2.29 µM]; in test [4], -2.17%. Further, in [5], the activity, negative = inhibition was -6.12%. In addition, the Potency result in test [8] and in test [9] was “inactive” each time.

Take `Oc1ccc(Cl)cc1C=Nc1cnc2ccccc2c1`: the Potency in test [1] is over 11.4 µM; in test [6] it was over 46 µM; in test [7] it was over 9.22 µM. Further, the values for the activity change, negative = inhibition in test [2], in test [3] and in [4] were 3.1%, -13.2% [at 2.29 µM] and 10.1%, respectively. The activity, negative = inhibition in test [5] was -10.7%. Also, the Potency result in test [8] and in [9] was “inactive” in each case.

Take `O=C(O)CC[C@]1(C(=O)O)CCC(=O)c2ccccc21`: the Potency in test [1] is over 11.4 µM; in test [6] it was over 46 µM; in test [7], over 9.22 µM. Also, the activity change, negative = inhibition in test [2] is 11.8%; in test [4], 4.42%. Moreover, the Potency entry in test [3], in test [8] and in test [9] was “inactive” each time. The activity, negative = inhibition in test [5] was 2.44%.

With `N#C[C@H]1CN[C@H](N)N[C@@H]1N`, the Potency is over 11.4 µM in test [1], over 46 µM in test [6] and over 9.22 µM in [7]. In addition, the figures for the activity change, negative = inhibition in test [2], in test [3] and in [4] were 2.11%, -11.6% [at 2.29 µM] and 6.86%, respectively. For the same molecule, the activity, negative = inhibition in test [5] is 13.9%. The Potency result in [8] and in test [9] was “inactive” each time.

As for `O=C(O)CCC(=O)c1ccc2sc3ccccc3c2c1`, the Potency was over 11.4 µM in test [1], 3.98 µM (active) in test [3], over 46 µM in [6] and over 9.22 µM in [7]. The activity change, negative = inhibition in test [2] was 3.02%; in test [4], 7.45%. Further, the activity, negative = inhibition in [5] is -12.2%. Also, the Potency entry in [8] and in test [9] was “inactive” in each case.

In the case of `C1CCN(CC[C@@H]2CCCCN2)CC1`, the Potency was over 11.4 µM in test [1], over 46 µM in test [6] and over 9.22 µM in test [7]. Also, the activity change, negative = inhibition in test [2] was 12.5%; in test [4], 8.93%. The Potency entry in test [3], in [8] and in test [9] was “inactive” in each case. Besides, the activity, negative = inhibition in test [5] was -0.348%.

For the molecule `CN(C)CCn1c(CO)nc2c1c(=O)n(C)c(=O)n2C`, the Potency in [1] was over 11.4 µM; in test [6] it was over 46 µM; in test [7], over 9.22 µM. Further, the activity change, negative = inhibition in test [2] is 1.13%; in test [4] it was 1.85%. Further, the Potency entry in [3], in test [8] and in test [9] was “inactive” each time. Also, in [5], the activity, negative = inhibition was 6.5%.

`OCCSCc1ccccc1`: the Potency was over 11.4 µM in [1], over 46 µM in test [6] and over 9.22 µM in [7]. Moreover, the activity change, negative = inhibition in test [2] was 2.72%; in test [4], 3.48%. Also, the Potency entry in test [3], in test [8] and in test [9] was “inactive” in each case. In test [5], the activity, negative = inhibition was 4.23%.

Turning to `[N-]=[N+]=NC[C@@H]1O[C@@H](n2cnc3c(N)ncnc32)[C@@H]2O[C@@H]21`, the figures for the Potency in test [1], in test [6] and in test [7] were over 11.4 µM, over 46 µM and over 9.22 µM, respectively. The activity change, negative = inhibition in test [2] is 8.89%; in test [4], 10.3%. Besides, the Potency entry in test [3], in test [8] and in [9] was “inactive” in each case. Also, the activity, negative = inhibition in test [5] was -3.75%.

In the case of `C[C@H]1CCCC2(CC[N+](C)(CCC[N+](C)(C)C)CC2)C1` (some centres undefined), the Potency is 11.6 µM in test [1], over 46 µM in [6] and over 9.22 µM in test [7]. Moreover, the values for the activity change, negative = inhibition in [2] and in test [4] were 14.2% and -5.86%, respectively. Moreover, the Potency result in test [3], in test [8] and in test [9] was “inactive” in each case. In addition, in test [5], the activity, negative = inhibition is 1.53%.

Turning to `O=C(O)[C@H]1CC=CC[C@@H]1C(=O)Nc1cccc(O)c1`, the figures for the Potency in test [1], in [6] and in test [7] were over 11.4 µM, over 46 µM and over 9.22 µM, respectively. Also, the values for the activity change, negative = inhibition in test [2] and in test [4] were -4.95% and 9.88%, respectively. For the same molecule, the Potency result in [3], in test [8] and in [9] was “inactive” throughout. Further, in test [5], the activity, negative = inhibition was 1.44%.

Take `O=C1c2cc([N+](=O)[O-])ccc2-c2ccc3c4ccc5c6c(ccc(c7ccc1c2c73)c64)C(=O)c1cc([N+](=O)[O-])ccc1-5`: the Potency in [1] was over 11.4 µM; in [3], 0.794 µM (active); in [6], over 46 µM; in [7], over 9.22 µM. Moreover, the activity change, negative = inhibition in [2] was 0.115%; in test [4], 21.7%. In test [5], the activity, negative = inhibition is 9.03%. Moreover, the Potency result in test [8] and in [9] was “inactive” in each case.

Consider `O=C(O)CCC(O)=C1S(=O)(=O)OCCOS1(=O)=O`, for which the figures for the Potency in test [1], in test [6] and in test [7] were over 11.4 µM, over 46 µM and over 9.22 µM, respectively. Further, the activity change, negative = inhibition is -1.99% in [2] and 2.36% in [4]. For the same molecule, the Potency entry in test [3], in test [8] and in test [9] was “inactive” in each case. The activity, negative = inhibition in test [5] was 2.62%.

For the molecule `COc1ccc2c3c([nH]c2c1)[C@H]1C[C@@H]2[C@@H](C[C@@H](O)[C@H](OC)[C@H]2C(=O)O)CN1CC3`, the values for the Potency in test [1], in test [6] and in test [7] were over 11.4 µM, over 46 µM and over 9.22 µM, respectively. Also, the activity change, negative = inhibition in [2] is -5.49%; in [4], 0.887%. Also, the Potency result in test [3], in test [8] and in test [9] was “inactive” in each case. Moreover, in test [5], the activity, negative = inhibition was -7.32%.

Take `O=C(O)c1cccc(SSc2cccc(C(=O)O)c2)c1`: the Potency in [1] is over 11.4 µM; in test [3], 5.01 µM (active); in test [6], over 46 µM; in test [7], over 9.22 µM. The results for the activity change, negative = inhibition in [2] and in [4] were 0.262% and 17.5%, respectively. The activity, negative = inhibition in test [5] is -14.5%. Moreover, the Potency entry in test [8] and in test [9] was “inactive” in each case.
